Some of the results follow. Where a call stands in place of a potency, no number is given. Results filed as inconclusive are left out. The source made the active and inactive calls. Calls follow the shape of the dose curve; as a rule, active = well fitted inhibition curve with a large enough effect; inconclusive = small, poorly fitted or top-dose-only effect; inactive = no such curve, though single readings can be large or run the other way.
Test: qHTS of pediatric cancer cell lines to identify multiple opportunities for drug repurposing: Orthogonal 3D caspase screen for TC32 cells
Conditions: TC32 3D spheroids, caspase-3/7 fluorescence imaging, 24 h; series mostly up to 30.7 µM
Description: Drug repurposing or repositioning has been offered as a strategy for drug development in oncology programs. This approach has special potential for childhood cancers and other rare or orphan diseases, where the expected return on new drug development has been a disincentive to pharmaceuticals. […] In this project we exploit the poly-pharmacology of drugs to discover new indications via phenotypic screening of a panel of 19 well-characterized cell lines derived from solid tumors seen in children and adolescents. The goal is to identify approved drugs with previously unrecognized anticancer properties that has the potential to reveal new mechanisms and biological processes involved in carcinogenesis or drug resistance. We employed a titration-based paradigm (quantitative high-throughput screening or qHTS), where all compounds were tested at multiple concentrations for their effect on cell viability. Concentration-response curves (CRCs) were derived directly from the primary screen, and both potency and efficacy values were used to identify compounds with robust bioactivity profiles. […] These two assays will be used to validate active compounds and assess the correlation of compound's potency in 2D vs 3D cultures on selected cell lines. Assay Submitter: Nathalia J. Martinez, National Center for Advancing Translational Sciences, National Institutes of Health, Rockville, MD, USA; email: natalia.martinez@nih.gov Shen, M et al. Quantitative high-throughput phenotypic screening of pediatric cancer cell lines identifies multiple opportunities for drug repurposing. Oncotarget 2017 Dec 19;9(4):4758-4772. PMID 29435139.
The cells were obtained from University of North Carolina (UNC), Pediatric Preclinical Testing Program (PPT), and Coriell Institute (CI). qHTS apoptosis assay in 3D cultures: For the apoptosis assay, cells were assayed in phenol red-free growth media at a density of 1,000 cells/well. Thirty microliters of cells were dispensed into 384-well, ULA, round bottom plates (Corning) using a Multidrop dispenser. Plates were spun down at 1,000 rpm for 1 min and incubated at 37 C, 5% CO2, under a humidified atmosphere for 24 hours to allow spheroid formation. Ninety-two nanoliter of compounds and controls were subsequently transferred via GNF Pintool. Plates were sealed using a breathable seal (Diversified Biotech, Dedham, MA) and incubated for 24 hours at 37C before addition of CellEvent Caspase-3/7 green detection reagent (TheremoFisher Scientific). Staurosporine at final concentrations of 3 µM was used as positive control. Spheroids were imaged using bright-field and green (EX: […]) filters and analyzed with the Celigo Tumorsphere 1+2 application software. Spheroids were first identified using bright-field segmentation, and the average fluorescent intensity of the green channel was used to quantify caspase activation as percent activity based on neutral control DMSO and positive control.

Compound | Potency
COC(=O)Nc1nc2ccc(Sc3ccccc3)cc2[nH]1 | 11.4 µM (active)
CC(NCc1ccc2c(c1)nc(NC(=O)c1ccc(-c3cn[nH]c3)s1)n2CC(C)(C)O)C(C)(C)C (stereo unspecified) | 1.44 µM (active)
CC[C@]1(O)C[C@@H]2CN(CCc3c([nH]c4ccccc34)[C@@](C(=O)OC)(c3cc4c(cc3OC)N(C)[C@H]3[C@@](O)(C(=O)OC)[C@H](OC(C)=O)[C@]5(CC)C=CCN6CC[C@]43[C@@H]65)C2)C1 | 0.0722 µM (active)
COc1c(C)c2c(c(O)c1C/C=C(\C)CCC(=O)O)C(=O)OC2 | inactive
C=C1C(=CC=C2CCC[C@]3(C)[C@@H]([C@H](C)C=C[C@H](C)C(C)C)CC[C@@H]23)C[C@@H](O)C[C@@H]1O | inactive
CC1(C)O[C@@H]2C[C@@H]3[C@H]4C[C@@H](F)C5=CC(=O)C=C[C@]5(C)[C@@]4(F)[C@@H](O)C[C@]3(C)[C@]2(C(=O)CO)O1 | inactive

— PubChem BioAssay AID1347138 (National Center for Advancing Translational Sciences (NCATS), 2019)
